In PubChem BioAssay AID1851 (National Center for Advancing Translational Sciences (NCATS), 2009):
About 5,800 (36%) of roughly 16,000 compounds were called active. Not shown: some 23% with an inconclusive outcome. Some of the results follow. A number with no mark means an inactive call. Calls follow the shape of the dose curve; as a rule, active = well fitted curve in the direction sought with a large enough effect; inconclusive = small, poorly fitted or top-dose-only effect, or effect the other way; inactive = no such curve, though single readings can be large or run the other way.

These compounds were tested against Cytochrome P450 2C19 (Homo sapiens) (UniProt P33261) (assay: Cytochrome panel assay with activity outcomes). Conditions: recombinant CYP, pro-luciferin dealkylation, luminescence, p450-cyp2c19; series mostly up to 57.1 µM; activity, negative = inhibition: at the top concentration.
Chain of Cytochrome P450 2C19 (Homo sapiens) (P33261 whole entry, looked up): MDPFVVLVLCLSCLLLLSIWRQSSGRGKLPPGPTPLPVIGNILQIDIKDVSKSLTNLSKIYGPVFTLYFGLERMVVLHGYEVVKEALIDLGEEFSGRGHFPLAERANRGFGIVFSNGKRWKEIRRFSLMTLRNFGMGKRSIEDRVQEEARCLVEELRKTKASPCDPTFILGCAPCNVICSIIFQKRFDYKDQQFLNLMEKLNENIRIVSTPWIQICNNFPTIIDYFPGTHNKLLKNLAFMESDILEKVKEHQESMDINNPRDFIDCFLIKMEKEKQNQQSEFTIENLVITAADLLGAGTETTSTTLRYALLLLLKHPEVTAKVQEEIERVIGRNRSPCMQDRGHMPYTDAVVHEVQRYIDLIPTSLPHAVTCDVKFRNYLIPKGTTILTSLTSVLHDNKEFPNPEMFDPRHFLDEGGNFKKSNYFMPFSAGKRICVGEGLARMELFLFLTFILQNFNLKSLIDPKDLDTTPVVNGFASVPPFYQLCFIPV
% is scaled to controls: 0 for no effect and ±100 for the full control effect.

SMILES | AC50 | activity, negative = inhibition
O=CN1CCN(C[C@H](O)CN2CCCCC2)CC1 | – | 10.2% [at 11.4 µM]
C=CCN1CCc2c(cc(O)c(O)c2Br)[C@H](c2ccccc2)C1 | – | -43.7%
OC(CN1CCCCC1)CN1CCCCC1 | – | -13%
COc1ccc(N2C(N)=NC(N)=NC2(C)C)cc1 | – | -8.58%
Cc1ccccc1-c1nc(N2CCNCC2)c2ccccc2n1 | – | -21.6%
Cc1ccc(NC(=O)N(Cc2ccco2)C(C)c2ccco2)cc1C (configuration not stated) | 5.62 µM (active) | –
Cc1ccccc1-c1cc(N(C)Cc2ccco2)ncn1 | 6.31 µM (active) | –
CN1CCc2cc3c(cc2[C@@H]1[C@@H]1C(=O)Oc2c1ccc1c2OCO1)OCO3 | 0.02 µM (active) | –
COC(=O)c1[nH]c2cc(OC)ccc2c1NC(=O)c1ccc2c(c1)OCO2 | 10 µM (active) | –
Cc1cccc(NC(=O)Cn2cccc2)c1 | 15.8 µM (active) | –
COc1cnc(-c2ccccc2)nc1Oc1cccc(C)c1 | 7.94 µM (active) | –
COc1cc(CC(=O)O)ccc1O | – | 21.8%
N#Cc1c(NC(=O)C(F)(F)F)sc2c3c(=O)c4ccccc4c(=O)c=3oc3ccccc3c12 | 0.501 µM (active) | –
Cn1nc(C(F)(F)F)c(C(=O)Nc2ccc(F)cc2F)c1Sc1cccc(C(F)(F)F)c1 | 0.501 µM (active) | –
COc1cc(C(=O)NC(=S)Nc2ccc(Cl)c(C(=O)O)c2)cc(OC)c1OC | inactive | –
O=C(Nc1ccccc1[N+](=O)[O-])C1C(c2ccccc2)=C1c1ccccc1 | 2.51 µM (active) | –
Cc1cccc(OCCCC(=O)Nc2ccccc2C(F)(F)F)c1 | 7.08 µM (active) | –
CC(C)c1ccc(NC(=O)N(CCc2nc3ccccc3[nH]2)C2CCCC2)cc1 | 7.08 µM (active) | –
CCCNS(=O)(=O)c1ccc(OCC(=O)OC)cc1 | 10 µM (active) | –

SMILES | AC50 | activity, negative = inhibition
COc1ccc(O[C@H]2C=C[C@@H](c3ccccc3)O[C@H]2COC(=O)CC/C(C)=N\O[C@@H](C)CN2CCCCc3nc(C)c(C)cc32)cc1 | 5.01 µM (active) | –
O=S(=O)(O)c1ccc(N=Nc2ccc3c(S(=O)(=O)O)cccc3c2O)c2ccccc12 | – | -37.1% [at 11.4 µM]
COc1cc(NC(=O)c2c(F)cccc2F)nc(OC)n1 | – | -15.5%
CCCC1(C)Nc2ccccc2-c2nc3ccccc3n21 (configuration not stated) | 1.41 µM (active) | –
Cc1nnc(SCc2nc(N)nc(Nc3ccccc3)n2)s1 | 14.1 µM (active) | –
COc1cccc(Cn2c(=O)cnc3cnc(Nc4cccc(OC)c4)nc32)c1 | 3.98 µM (active) | –
COc1ccc(C(=O)N/N=C(\C)Cn2nc([N+](=O)[O-])cc2C)cc1 | – | -29%
CC(=O)Nc1cccc(C(=O)OC(C(=O)c2ccc(C)c(C)c2)c2ccccc2)c1 (configuration not stated) | 3.98 µM (active) | –
Cc1ccc(S(=O)(=O)N[C@H]2COC(=O)[C@@H](C)COC(=O)[C@H](C)NC(=O)C/C=C\[C@H]2C)cc1 | – | 9.82% [at 11.4 µM]
CC(=O)N1N=C(c2cccc([N+](=O)[O-])c2)OC1c1ccccc1Cl (configuration not stated) | 2.82 µM (active) | –
Cc1nc2cnc(Oc3cccc(Cl)c3)nc2n(C[C@H]2CCCO2)c1=O | – | -16.9%
O=C1CC(c2cccs2)c2cc3c(cc2N1)OCO3 (configuration not stated) | 1.12 µM (active) | –
CCC1(C)Nc2ccccc2C(=O)N1O (configuration not stated) | – | 12.7%
O=C(O)[C@H]1[C@H](C(=O)O)[C@H](C(=O)O)C[C@@H]1C(=O)O | – | 24.8% [at 11.4 µM]
Cc1ccc(S(=O)(=O)NC(=O)CSc2nc3ccccc3s2)cc1 | – | -26.7%
CCOc1ccc(OCCOCCN2CCc3ccccc3C2)cc1 | 14.1 µM (active) | –
O=C(N/N=C/c1ccc2cccc(OCc3ccccc3)c2n1)c1ccc(Br)cc1 | 3.55 µM (active) | –
Cc1ccc(C)c(/C(O)=C2\C(=O)C(=O)N(Cc3cccnc3)C2c2cccnc2)c1 (configuration not stated) | – | -0.22%
CC1CCN(C(=O)C2CCN(S(=O)(=O)c3cccc4nonc34)CC2)CC1 | 11.2 µM (active) | –

SMILES | AC50 | activity, negative = inhibition
CN(C)c1nc(N)c(C(=O)N=C(N)N)nc1Cl | – | -3.58%
CCOc1ccc(-c2nn(-c3ccccc3)cc2/C=C2\SC(N)=NC2=O)cc1C | 11.2 µM (active) | –
c1ccc2cc(C3=NCCN3)ncc2c1 | – | -35.7%
Cc1ccccc1-c1cc(-c2ccccc2O)on1 | 4.47 µM (active) | –
N=c1sccn1CC(=O)Nc1cccc(Oc2ccccc2)c1 | 15.8 µM (active) | –
Cn1cnc2c(NCc3ccccc3)nc(NCCO)nc21 | – | 0.577%
Cc1cc(O)c(C(C)C)cc1NC(=O)Nc1cccc2ccccc12 | 0.0501 µM (active) | –
COc1ccc(C(=O)Nc2cccc(OC(=O)c3ccc(C)c(C)c3)c2)cc1 | 7.94 µM (active) | –
CCC/C=C(\CCC)C(NS(=O)(=O)c1ccc(-c2ccccc2)cc1)c1ccc(C(=O)OC)cc1 (configuration not stated) | 1.26 µM (active) | –
CC(=O)N1CCN(c2ccccc2NC(=O)COc2ccc(Br)cc2)CC1 | 14.1 µM (active) | –
Cc1ccc(S(=O)(=O)N[C@H]2COC(=O)[C@H](C)COC(=O)[C@H](C)NC(=O)C/C=C\[C@H]2C)cc1 | – | 16.6% [at 11.4 µM]
O=C(c1cc(C(F)(F)F)cc(C(F)(F)F)c1)N1CCC2(CC1)CN(Cc1ccccc1)C2 | – | 23.7%
OC[C@@H](O)CNc1ncnc2ccccc12 | – | 1.02% [at 11.4 µM]
c1ccc2sc(NC3=NCN(C4CCCCCC4)CN3)nc2c1 | 1.12 µM (active) | –
Cc1cccc(C)c1NC(=O)CS(=O)CC(=O)NCCCc1ccccc1 (configuration not stated) | – | -22.3%
COC(=O)[C@@]1(Cc2ccc(F)cc2)[C@H]2c3cc(C(=O)N4CCCC4)n(Cc4ccc(C)o4)c3C[C@H]2CN1C(=O)c1ccccc1 | 5.01 µM (active) | –
N#Cc1c(N2CCCCC2)nc(N)c2c(N)nc3c(c12)CC(c1ccccc1)O3 (configuration not stated) | 6.31 µM (active) | –
CCOC(=O)N1CCN(CC(=O)c2ccc3c(c2)CCN3)CC1 | 14.1 µM (active) | –
CCO[C@H](c1cc(OC)cc([N+](=O)[O-])c1OC)[C@H](C)/C=C\CC(=O)OC | 0.398 µM (active) | –
